# Test results taken from the supplement of paper PMC8728848.
# This excerpt belongs to a sample that is enriched for the strongest signals.
# B1: CLECSF8 (Mus musculus), Q9Z2H6 (protein)
# chain: HYFLRWTRGSVVKLSDYHTRVTCIREEPQPGATGGTWTCCPVSWRAFQSNCYFPLNDNQTWHESERNCSGMSSHLVTINTEAEQNFVTQLLDKRFSYFLGLADENVEGQWQWVDKTPFNPHTVFWEKGESNDFMEEDCVVLVHVHEKWVWNDFPCHFEVRRICKLPGITFNWKPSK
# Legend:
# Assay in all cases: glycan array binding signal (z-score within array); higher = stronger binding
# Settings in all cases: glycan notation: IUPAC condensed, linker removed
# [1] = molecular target: Fuc(a1-2)[Gal(a1-3)]Gal(b1-4)GlcNAc(b1-3)Gal(b1-4)Glc
# Summary of the method: (§1)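 Columns mapping to the same glycan were averaged after glycan names were converted to IUPAC-condensed notation. The data come from 3228 arrays in the Consortium for Functional Glycomics database, limited to those with an available protein sequence. Binding is reported as a within-array Z-score averaged across arrays of one protein sequence and across linkers.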
# [2] = molecular target: Fuc(a1-3)[Gal(b1-4)]GlcNAc(b1-3)Gal(b1-4)Glc
# Summary of the method: as §1
# Gal(b1-4)Glc = molecular target: Gal(b1-4)Glc
# Summary of the method: as §1
# [3] = molecular target: Gal(b1-4)GlcNAc(b1-2)Man(a1-3)[Gal(b1-4)GlcNAc(b1-2)Man(a1-6)]Man(b1-4)GlcNAc(b1-4)[Fuc(a1-6)]GlcNAc
# Summary of the method: as §1
# [4] = molecular target: Gal(b1-4)GlcNAc(b1-2)Man(a1-3)[Gal(b1-4)GlcNAc(b1-2)Man(a1-6)][GlcNAc(b1-4)]Man(b1-4)GlcNAc(b1-4)[Fuc(a1-6)]GlcNAc
# Summary of the method: as §1
# Glc(a1-4)Glc = molecular target: Glc(a1-4)Glc
# Summary of the method: as §1
# [5] = molecular target: Glc(a1-6)Glc(a1-4)Glc(a1-4)Glc
# Summary of the method: as §1
# [6] = molecular target: Glc(a1-6)Glc(a1-6)Glc(a1-6)Glc(a1-6)Glc(a1-6)Glc(a1-6)Glc(a1-6)Glc
# Summary of the method: as §1
# [7] = molecular target: GlcA(b1-3)Gal(b1-4)GlcNAc(b1-3)Gal(b1-4)Glc
# Summary of the method: as §1
# [8] = molecular target: GlcNAc(a1-4)Gal(b1-3)[Fuc(a1-2)]Gal
# Summary of the method: as §1
# [9] = molecular target: GlcNAc(b1-2)[GlcNAc(b1-4)]Man(a1-3)[GlcNAc(b1-2)[GlcNAc(b1-4)][GlcNAc(b1-6)]Man(a1-6)][GlcNAc(b1-4)]Man(b1-4)GlcNAc(b1-4)GlcNAc
# Summary of the method: as §1
# [10] = molecular target: GlcNAc(b1-4)GlcNAc(b1-4)GlcNAc
# Summary of the method: as §1
# [11] = molecular target: HexA(a1-3)GalNAc4S(b1-4)IdoA(a1-3)GalNAc4S(b1-4)IdoA(a1-3)GalNAc4S(b1-4)IdoA(a1-3)GalNAc4S(b1-4)IdoA(a1-3)GalNAc4S(b1-4)IdoA(a1-3)GalNAc4S(b1-4)IdoA(a1-3)GalNAc4S
# Summary of the method: as §1
# [12] = molecular target: Man(a1-2)Man(a1-3)[Man(a1-2)Man(a1-6)[Man(a1-3)]Man(a1-6)]Man(b1-4)GlcNAc(b1-4)GlcNAc
# Summary of the method: as §1
# [13] = molecular target: Man(a1-2)Man(a1-3)[Man(a1-3)[Man(a1-6)]Man(a1-6)]Man(b1-4)GlcNAc(b1-4)GlcNAc
# Summary of the method: as §1
# [14] = molecular target: Man(a1-3)[Man(a1-6)]Man(a1-6)[Man(a1-3)]Man
# Summary of the method: as §1
# [15] = molecular target: Neu4Ac5Ac(a2-3)Gal(b1-4)Glc
# Summary of the method: as §1
# [16] = molecular target: Neu5Ac(a2-3)Gal(b1-4)[Fuc(a1-3)]GlcNAc6S(b1-3)Gal(b1-4)Glc
# Summary of the method: as §1
# [17] = molecular target: Neu5Ac(a2-6)Gal(b1-3)GlcNAc(b1-3)[Fuc(a1-3)[Gal(b1-4)]GlcNAc(b1-6)]Gal(b1-4)Glc
# Summary of the method: as §1
# Neu5Ac(a2-6)Gal(b1-4)Glc = molecular target: Neu5Ac(a2-6)Gal(b1-4)Glc
# Summary of the method: as §1
# [18] = molecular target: Neu5Ac(a2-8)Neu5Ac(a2-3)Gal(b1-3)GalNAc(b1-4)[Neu5Ac(a2-3)]Gal(b1-4)Glc
# Summary of the method: as §1
# [19] = molecular target: Neu5Ac(a2-8)Neu5Ac(a2-8)Neu5Ac(a2-8)Neu5Ac(a2-8)Neu5Ac
# Summary of the method: as §1
# [20] = molecular target: Xyl(a1-6)Glc(b1-4)[Xyl(a1-6)]Glc(b1-4)[Xyl(a1-6)]Glc(b1-4)Glc
# Summary of the method: as §1
binder,measurement,setting,value
B1,glycan array binding signal (z-score),[1],-0.424
same,glycan array binding signal (z-score),[2],-0.424
same,glycan array binding signal (z-score),Gal(b1-4)Glc,-0.424
same,glycan array binding signal (z-score),[3],-0.424
same,glycan array binding signal (z-score),[4],-0.424
same,glycan array binding signal (z-score),Glc(a1-4)Glc,0.06
same,glycan array binding signal (z-score),[5],3.29
same,glycan array binding signal (z-score),[6],1.5
same,glycan array binding signal (z-score),[7],3.5
same,glycan array binding signal (z-score),[8],-0.424
same,glycan array binding signal (z-score),[9],-0.424
same,glycan array binding signal (z-score),[10],1.74
same,glycan array binding signal (z-score),[11],0.136
same,glycan array binding signal (z-score),[12],-0.424
same,glycan array binding signal (z-score),[13],-0.424
same,glycan array binding signal (z-score),[14],4.16
same,glycan array binding signal (z-score),[15],0.312
same,glycan array binding signal (z-score),[16],-0.424
same,glycan array binding signal (z-score),[17],-0.424
same,glycan array binding signal (z-score),Neu5Ac(a2-6)Gal(b1-4)Glc,-0.424
same,glycan array binding signal (z-score),[18],9.51
same,glycan array binding signal (z-score),[19],1.77
same,glycan array binding signal (z-score),[20],3.32
